The list is not random: actives were taken first. Their share in the collection is about 0.81%.
RTF Ca sens inh: cardiac RTF calcium desensitization. actives 0.12% (n = 340,000). IANBD-labeled cardiac RTF, Ca2+ fluorescence. P19429+P45379. inhibition, % at 7.15 µM;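 active = inhibition above the mean inhibition of all tested compounds plus 3 SD, cut at about 17% in these data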;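 note: assay run at fixed EC70 calcium of 1.6 mM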
LANA DNA inh: blocks KSHV LANA C-terminal domain binding to DNA; MBP-C-LANA/FAM-LBS DNA binding, fluorescence polarization; inhibition, % at 9 µM; actives 0.078% (n = 340,000);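 active = highest replicate inhibition at or above 60% at 9 µM, even if other replicates fall short; inactive = all replicates below 60% inhibition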
Keap1-Nrf2 PPI: inhibitors of human Keap1-Nrf2 protein-protein interaction; AID 504523; inhibition, % at 9.4 µM; Keap1 Kelch-Nrf2 peptide fluorescence polarization, 1536-well; actives 0.15% (n = 340,000); in the data active = inhibition above about 12%;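 note: human Keap1 Kelch domain with fluorescein labeled Nrf2 9mer peptide probe; higher means more block of Keap1 binding to Nrf2 peptide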
IDE inh: cellular human IDE inhibition; HEK cells, FAbetaB cleavage, fluorescence polarization; inhibition, % at 5.59 µM; actives 0.41% (n = 320,000); P14735;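 active = percent inhibition above the average of all tested compounds plus 3 SD, set per screening campaign, cut at about 16% in these data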;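 note: IDE supplied by intact live HEK cells; FP after avidin binding of uncleaved biotin substrate so inhibition keeps polarization high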
cardiac RTF act: cardiac RTF calcium sensitization; IANBD-labeled TnC RTF fluorescence at EC20 calcium; 0% EC20 calcium, 100% full calcium; P19429+P45379; AID 493008; actives 0.24% (n = 340,000); activation, % at 7.2 µM;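 active = activation above the mean over all tested compounds plus 3 SD, cut at about 30% in these data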;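 note: rise in fluorescence read as greater calcium sensitivity of cardiac thin filaments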
IDE cell activ: activators of human insulin-degrading enzyme in cells; HEK cells, FAbeta-B cleavage, fluorescence polarization; 0% vehicle, 100% cell-free pure enzyme wells; activation, % at 5.96 µM; actives 0.073% (n = 340,000);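 active = activation above the mean of all tested compounds plus 3 SD, set per screening campaign, cut at about 17% in these data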
IDE cell inh cf: cellular human IDE inhibition, confirmation; shares compounds with IDE inh; HEK cells, FAbetaB cleavage, fluorescence polarization; inhibition, % at 5.59 µM; actives 51% (n = 1,200);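 active = mean inhibition across triplicate wells above the cutoff set by the earlier primary insulin-degrading enzyme screen, cut at about 16% in these data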
HEK cytotox: kills HEK cells in IDE inhibitor counter-screen | shares compounds with IDE inh | HEK293 cytotoxicity, ATP luminescence | inhibition, % at 5.59 µM | actives 28% (n = 1,200) | AID 449730; in the data active = inhibition above about 22%
A number is an active result; i = inactive; nt = not tested or not shown.

SMILES	RTF Ca sens inh	LANA DNA inh	Keap1-Nrf2 PPI	IDE inh	cardiac RTF act	IDE cell activ	IDE cell inh cf	HEK cytotox
CCOC1=C/C(=C/c2c(N)n3nc(CC(=O)N4CCCCC4)sc3nc2=O)C=CC1=O	i	i	i	21	i	i	26	i
O=C(COc1ccc2c3c(c(=O)oc2c1)CCC3)N1CCN(c2ccccc2)CC1	i	i	i	18	i	i	i	i
Nc1c(C(=O)c2ccccc2)sc2nsc(SCCN3CCOCC3)c12	nt	nt	nt	29	nt	nt	61	58
CCOc1ccc(Cl)cc1/C=N/NC(=O)c1ccccc1	i	i	i	i	i	i	nt	nt
COC(=O)c1cn(CC(=O)Nc2ccc(OC)cc2)c2ccccc12	i	i	i	i	i	i	nt	nt
COC(=O)c1ccc(N2CCN(CC(=O)c3ccc(-c4ccccc4)cc3)CC2)c([N+](=O)[O-])c1	i	i	i	i	i	i	nt	nt
CCOC(=O)C1CCCN(C2=NC(=O)/C(=C/c3ccc(N(C)C)cc3)S2)C1 (stereo not drawn)	i	i	i	52	65	i	43	i
O=C(O)c1cccc(Nc2ncnc3sccc23)c1	nt	i	i	i	nt	nt	nt	nt
CN1CCN(C2=C(Cl)C(=O)C(c3cnc(N4CCCCC4)s3)=C(Cl)C2=O)CC1	i	i	i	23	i	i	i	119
Cc1nn(C(=O)Cn2cc([N+](=O)[O-])cn2)c(C)c1Cl	i	i	i	i	i	i	nt	nt
O=C(NNC(=O)c1cccc2ccccc12)c1ccc(-c2ccccc2)cc1	i	i	i	18	i	i	i	47
CCCCn1c(=O)c(CCC(=O)OCC(=O)Nc2cccc3ccccc23)nc2ccccc21	i	i	i	i	i	i	nt	nt
CCOC(=O)N1CCN(C(=O)C2CCCN(S(=O)(=O)c3c(C)cc(C)cc3C)C2)CC1 (stereo not drawn)	i	i	i	i	i	i	nt	nt
Cc1cc([N+](=O)[O-])cc(C)c1OCC(=O)N/N=C/c1ccc(OC(=O)c2ccccc2Br)cc1	i	i	i	i	i	i	nt	nt
CC(=O)Nc1cc2c(cc1C(=O)C(C)C)OCCO2	i	i	i	i	i	i	nt	nt
Cc1ccccc1COc1ccc(/C(O)=C2/C(=O)C(=O)N(CCCn3ccnc3)C2c2ccco2)cc1 (stereo not drawn)	i	i	i	18	i	i	i	i
CCC(CO)[n+]1c(C)cc(/C=C2\Sc3ccccc3N2Cc2ccccc2)cc1C (stereo not drawn)	i	i	i	43	40	i	54	100
Cc1cccc(N=Cc2[nH]c3ccc(Br)c(Cl)c3c2O)c1	i	i	i	22	63	i	23	i
Cc1ccc(Sc2cnc(N)nc2C)cc1	i	i	i	i	i	i	nt	nt
COc1ccc(NC(C)=O)cc1NS(=O)(=O)c1cn(C)c(=O)n(C)c1=O	i	i	i	i	i	i	nt	nt
COc1ccc(NC(=O)CSc2nnc(NC(=O)c3ccccc3C(=O)O)s2)cc1	i	i	i	i	i	i	nt	nt
Cc1ccc(S(=O)(=O)CC(=O)N2CCN(c3ccc([N+](=O)[O-])cc3)CC2)cc1	i	i	i	19	i	i	i	23
O=C(CCCN=C1NS(=O)(=O)c2ccccc21)Nc1ccc(Cl)cc1	i	i	i	i	i	i	nt	nt
Cc1cc(NC(=O)c2cc([N+](=O)[O-])cc([N+](=O)[O-])c2C)no1	i	i	i	i	i	i	nt	nt
CCOC1=C/C(=C/c2c(N)n3nc(S(=O)(=O)CC)sc3nc2=O)C=CC1=O	i	i	i	22	i	i	112	i
SMILES	RTF Ca sens inh	LANA DNA inh	Keap1-Nrf2 PPI	IDE inh	cardiac RTF act	IDE cell activ	IDE cell inh cf	HEK cytotox
COc1cccc(/C=C2\SC(=S)N(NC(=O)c3ccncc3)C2=O)c1	i	i	i	i	i	i	nt	nt
Cc1cc(C)n(CCNC(=O)c2cc(COc3ccc(F)cc3Cl)on2)n1	i	i	i	i	i	i	nt	nt
Cc1cccc(C(=O)Nc2ccc(C(=O)/C=C/c3cccnc3)cc2)c1	i	i	i	20	i	i	i	71
CC1CCC(NC(=O)c2ccc(-n3cncn3)c([N+](=O)[O-])c2)CC1 (stereo not drawn)	i	i	i	i	i	i	nt	nt
CC(=O)Oc1ccc(C(c2ccc(OC(C)=O)cc2)c2ccccn2)cc1	i	i	i	i	i	i	nt	nt
CN(CCC#N)C(=O)COC(=O)C1c2ccccc2Oc2ccccc21	i	i	i	i	i	i	nt	nt
COCn1c(-c2cccc(Br)c2)nc2ccccc21	i	i	i	17	i	i	i	i
COCn1c(-c2ccc(OC)c(OC)c2)nc2ccccc21	i	i	i	i	i	i	nt	nt
CC(=Nc1ccccc1O)c1sc2ccccc2c1O	i	i	i	84	i	i	96	i
CCOC(=O)C1=C(CSc2nc(-c3ccncc3)ccc2C#N)OC(N)=C(C#N)C1c1ccc(OC)cc1 (stereo not drawn)	i	i	i	i	i	i	nt	nt
NC(=O)C1CCN(c2ccc3c(c2)S(=O)(=O)c2ccccc2C3=O)CC1	i	i	i	i	i	i	nt	nt
CN1CCC/C1=C/C=C1\SC(=S)NC1=O	i	i	i	76	471	i	69	i
COc1cccc(NC(=O)N2CCN(c3cccc(C)c3C)CC2)c1	i	i	i	16	i	i	i	i
O=C(N/C=C\n1cnc2cc(C(F)(F)F)ccc21)c1ccc([N+](=O)[O-])cc1	i	i	i	i	i	i	nt	nt
CCOC(=O)C1=C(c2ccccc2)N=c2s/c(=C\c3ccc(O)cc3)c(=O)n2C1c1cccs1 (stereo not drawn)	i	i	i	23	i	i	115	41
Cc1cccc(N2CCN(C(=O)CCNC(=O)Cn3ccc4ccccc4c3=O)CC2)c1C	i	i	i	17	i	i	i	i
CC(=Nc1ccc(O)cc1)c1sc2ccccc2c1O	i	i	i	27	i	i	35	i
CC(=O)NN1C(=O)/C(=C\c2ccc(O)cc2)SC1=S	i	i	i	36	i	i	89	i
CN(C)C=Nc1c(Br)cc(Br)c2nonc12	i	i	i	26	32	i	62	i
CCOC(=O)/C(=C/c1ccc(OC(=O)c2ccccc2)cc1)C(C)=O	i	i	i	i	i	i	nt	nt
CCC(=O)N/N=C/c1ccc(-c2ccc([N+](=O)[O-])cc2)o1	i	i	i	i	i	i	nt	nt
CC(=O)N(C1=C(Cl)C(=O)c2ccccc2C1=O)C1CCCCC1	i	i	i	50	i	i	64	124
COc1cc(/C=C2\SC(=S)N(NC(=O)c3ccc(O)cc3)C2=O)ccc1O	i	i	i	85	i	i	150	i

Screening data from PubChem BioAssay.
